# “And” between values parts separate entries of the source, which are not always exact repeats. Equal entries are not always repeated. Inconclusive results are not listed. A call without a number means that no potency is given here. The source made the active and inactive calls. Unless noted, calls come from the whole dose curve.
# Columns and labels:
# [1] = Primary qHTS for Huh7 cytotoxicity: counterscreen for inhibitors of MERS-S pseudotyped particle cell entry (AID 1479147); note: potency is the fitted concentration of half-maximal effect
# [2] = Primary qHTS for Vero E6 cytotoxicity: counterscreen for inhibitors of SARS-S pseudo-typed particle cell entry (AID 1479150); note: potency is the fitted concentration of half-maximal effect
# [3] = Confirmatory qHTS for VERO E6 Cytotoxicity Assay: Counterscreen for SARS-CoV-2 CPE Assay (AID 1508605); note: nearly all actives have a fitted effect of over 60% in size
# [4] = Cytotoxicity counterscreen for inhibitors of SARS-CoV-2 cell entry (AID 1645845); note: nearly all actives have a fitted effect of over 50% in size
# Procedure, shortened: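 ATP-content luminescence (ATPLite 1step, 15 min RT) read after 48 h compound exposure of Expi293F cells stably expressing human ACE2; normalized to cells-only wells and media-only wells.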
# [5] = Confirmatory qHTS to identify inhibitors of SARS-CoV-2 cell entry (AID 1645844); note: potency is the fitted concentration of half-maximal effect; nearly all actives have a fitted effect of over 45% in size
# Procedure, shortened: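 Luminescence entry read-out after 48 h: spike-pseudotyped MLV particles (Wuhan-Hu-1, 19-aa C-terminal truncation) added to compound-pretreated (1 h) HEK293-ACE2 cells; Data were normalised to bald PP and spike PP wells.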
# [6] = Primary qHTS to identify inhibitors of SARS-CoV-2 cell entry (AID 1645846); conditions: activity change, negative = inhibition: at 57.1 µM (top of the series) unless noted; note: nearly all actives have a fitted effect of over 45% in size; note: potency is the fitted concentration of half-maximal effect
# Procedure, shortened: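 Entry measured by luciferase signal 48 h after adding SARS-CoV-2-S pseudotyped MLV particles to HEK293-ACE2 cells preincubated 1 h with compounds. Normalisation: bald particles and spike particles.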
# [7] = Primary qHTS for inhibitors of MERS-S pseudo-typed particle cell entry (AID 1479149); note: nearly all actives have a fitted effect of over 60% in size; note: potency is the fitted concentration of half-maximal effect
# [8] = Confirmatory qHTS for activators (rescue) of SARS-CoV-2 Cytopathic Effect (CPE) (AID 1508606); note: potency is the fitted concentration of half-maximal effect; nearly all actives have a fitted effect of over 70% in size
# [9] = Primary qHTS for inhibitors of La Crosse Virus (LACV) - induced cell death in SH-SY5Y cells (AID 1508616; active = well fitted curve in the direction sought with a large enough effect; an effect the other way counts as inactive or inconclusive;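 note: top concentration of the series differs between compounds; higher means more rescue of cells from virus-induced death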)
# Procedure, shortened: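 Screening measures cell viability in LACV-infected SH-SY5Y cultures. Compound was added before virus (0.01 MOI), and ATP was detected by luminescence 6 days later.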
# [10] = target: Calcium and integrin-binding protein 1 (Homo sapiens) (UniProt Q99828); experiment: Validation qHTS for Identification of Calcium Integrin Binding protein 1 (CIB1) Competitor (AID 1508618; active = well fitted curve in the direction sought with a large enough effect; an effect the other way counts as inactive or inconclusive)
# Procedure, shortened: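 Displacement of FITC-alphaIIb peptide (100 nM) from CIB1-GST (1 uM) is monitored by polarization in quantitative HTS format; buffer carries 5 mM CaCl2 and 125 mM NaCl at pH 7.4, incubations are at room temperature.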
# [11] = target: Calcium and integrin-binding protein 1 (Homo sapiens) (UniProt Q99828); experiment: Primary qHTS for Identification of Calcium Integrin Binding Protein 1 (CIB1) Competitor (AID 1508620; active = well fitted curve in the direction sought with a large enough effect; an effect the other way counts as inactive or inconclusive;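 note: GST tagged CIB1 binding a fluorescein labelled alphaIIb integrin peptide tracer; top concentration of the series differs between compounds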)
# Procedure, shortened: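 CIB1-GST (1 uM final) and compound incubated 15 min at room temperature before adding FITC-alphaIIb peptide tracer (100 nM final). Competition for binding read by fluorescence polarization (ex 480, em 540) after another 15 min at room temperature.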
# [12] = target: Cytochrome P450 2D6 (Homo sapiens) (UniProt P10635); experiment: Cytochrome P450 family 2 subfamily D member 6 (CYP2D6) small molecule antagonists: luciferase biochemical (cell-free) qHTS assay (AID 1645840; active = well fitted curve in the direction sought with a large enough effect in the repeat runs; an effect the other way counts as inactive or inconclusive; note: potency is the fitted concentration of half-maximal effect; nearly all actives have a fitted effect of over 55% in size)
# Procedure, shortened: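 P450-Glo CYP2D6 system: proluciferin substrate converted by enzyme to luciferin, read by luminescence proportional to activity. Enzyme-substrate mix with compound 10 min at room temperature, then NADPH regeneration 1 h before detection reagent.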
# [13] = target: Cytochrome P450 2C9 (Homo sapiens) (UniProt P11712); experiment: Cytochrome P450 family 2 subfamily C member 9 (CYP2C9) small molecule antagonists: luciferase biochemical (cell-free) qHTS assay (AID 1645842; active = well fitted curve in the direction sought with a large enough effect in the repeat runs; an effect the other way counts as inactive or inconclusive; note: nearly all actives have a fitted effect of over 55% in size)
# Procedure, shortened: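 P450-Glo CYP2C9 system: proluciferin substrate with enzyme in mix containing 0.4% BSA, 10 min at room temperature, then NADPH regeneration solution added and incubated 1 h at 37C. Detection reagent stopped reaction; luminescence read after 20 min as RLU.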
# Sequence of Calcium and integrin-binding protein 1 (Homo sapiens) (Q99828 whole entry, looked up): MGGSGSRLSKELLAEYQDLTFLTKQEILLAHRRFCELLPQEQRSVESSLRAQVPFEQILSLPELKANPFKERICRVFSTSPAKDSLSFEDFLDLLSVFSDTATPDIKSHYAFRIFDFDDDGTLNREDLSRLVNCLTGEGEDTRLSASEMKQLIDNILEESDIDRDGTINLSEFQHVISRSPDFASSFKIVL
# Sequence of Cytochrome P450 2C9 (Homo sapiens) (P11712 whole entry, looked up): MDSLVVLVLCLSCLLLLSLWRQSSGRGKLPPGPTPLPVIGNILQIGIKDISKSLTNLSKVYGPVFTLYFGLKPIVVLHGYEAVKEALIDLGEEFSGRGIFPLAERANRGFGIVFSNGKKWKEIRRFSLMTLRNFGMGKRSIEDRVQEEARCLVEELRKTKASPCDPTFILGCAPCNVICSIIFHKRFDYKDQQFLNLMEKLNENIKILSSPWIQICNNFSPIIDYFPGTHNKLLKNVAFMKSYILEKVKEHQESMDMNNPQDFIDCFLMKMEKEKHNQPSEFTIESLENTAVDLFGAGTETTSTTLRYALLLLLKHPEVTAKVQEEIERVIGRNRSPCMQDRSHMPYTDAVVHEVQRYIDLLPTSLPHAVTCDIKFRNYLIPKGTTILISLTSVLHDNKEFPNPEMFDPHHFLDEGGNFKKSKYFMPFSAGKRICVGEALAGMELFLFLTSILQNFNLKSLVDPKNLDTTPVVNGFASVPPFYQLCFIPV
# Sequence of Cytochrome P450 2D6 (Homo sapiens) (P10635 whole entry, looked up): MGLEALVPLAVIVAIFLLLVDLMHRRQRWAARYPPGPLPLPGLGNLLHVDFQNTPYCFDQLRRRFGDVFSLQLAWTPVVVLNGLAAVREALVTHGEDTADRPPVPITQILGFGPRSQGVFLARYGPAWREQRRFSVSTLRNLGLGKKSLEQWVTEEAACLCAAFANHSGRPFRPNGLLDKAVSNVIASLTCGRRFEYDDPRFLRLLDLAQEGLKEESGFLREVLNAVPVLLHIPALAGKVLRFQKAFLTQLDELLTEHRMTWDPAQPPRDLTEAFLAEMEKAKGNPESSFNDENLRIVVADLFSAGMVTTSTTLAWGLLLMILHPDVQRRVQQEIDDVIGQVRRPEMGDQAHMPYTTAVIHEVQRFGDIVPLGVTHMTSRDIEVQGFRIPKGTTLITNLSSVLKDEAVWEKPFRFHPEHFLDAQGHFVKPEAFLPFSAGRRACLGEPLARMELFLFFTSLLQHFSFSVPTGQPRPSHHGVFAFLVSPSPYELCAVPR
smiles,measurement,setting,value
CNCCCN1c2ccccc2CCc2ccccc21,Potency,[1],inactive
same,Potency,[2],inactive
same,Potency,[3],inactive
same,Potency,[4],inactive
CN1CCC(=C2c3ccccc3C=Cc3ccccc32)CC1,Potency,[1],inactive
same,Potency,[2],inactive
same,Potency,[3],inactive
same,Potency,[5],8.57 µM (active)
same,"activity change, negative = inhibition",[6],-24.8%
CN(Cc1cnc2nc(N)nc(N)c2n1)c1ccc(C(=O)N[C@@H](CCC(=O)O)C(=O)O)cc1,Potency,[7],inactive
COc1ccc(OC)c(C(O)CNC(=O)CN)c1 (stereo not drawn),Potency,[1],inactive
same,Potency,[2],inactive
same,Potency,[4],inactive
same,"activity change, negative = inhibition",[6],-24%
Cc1nc2n(c(=O)c1CCN1CCC(c3noc4cc(F)ccc34)CC1)CCCC2,Potency,[1],inactive
same,Potency,[2],inactive
same,Potency,[4],inactive
same,Potency,[6],inactive
Cc1oncc1C(=O)Nc1ccc(C(F)(F)F)cc1,Potency,[7],inactive
CCc1ccc(CCOc2ccc(CC3SC(=O)NC3=O)cc2)nc1 (stereo not drawn),Potency,[1],inactive
same,Potency,[2],inactive
same,Potency,[4],inactive
N=C(N)c1ccc(OCCCCCOc2ccc(C(=N)N)cc2)cc1,Potency,[1],inactive
same,Potency,[4],inactive
same,Potency,[6],15.8 µM (active)
CC[C@H](C)C(=O)O[C@H]1C[C@@H](C)C=C2C=C[C@H](C)[C@H](CC[C@@H]3C[C@@H](O)CC(=O)O3)[C@H]21,Potency,[1],inactive
same,Potency,[2],14.1 µM (active)
same,Potency,[4],inactive
same,Potency,[6],inactive
CCCN1C[C@H](CSC)C[C@@H]2c3cccc4[nH]cc(c34)C[C@H]21,Potency,[1],inactive
same,Potency,[2],inactive
same,Potency,[4],inactive
same,"activity change, negative = inhibition",[6],-12.6%
COc1ccccc1Oc1c(NS(=O)(=O)c2ccc(C(C)(C)C)cc2)nc(-c2ncccn2)nc1OCCO,Potency,[1],inactive
same,Potency,[2],inactive
same,Potency,[4],inactive
same,"activity change, negative = inhibition",[6],-16.5%
COc1cc(Nc2c(C#N)cnc3cc(OCCCN4CCN(C)CC4)c(OC)cc23)c(Cl)cc1Cl,Potency,[1],28.2 µM (active)
same,Potency,[5],19.2 µM (active)
same,Potency,[6],3.16 µM (active)
O=C1c2cccc3c2[C@H](CCC3)CN1[C@@H]1CN2CCC1CC2,Potency,[1],inactive
same,Potency,[2],inactive
same,Potency,[4],inactive
same,Potency,[6],inactive
OCCN(CCO)c1nc(N2CCCCC2)c2nc(N(CCO)CCO)nc(N3CCCCC3)c2n1,Potency,[1],inactive
same,Potency,[2],inactive
same,Potency,[4],inactive
Fc1ccc([C@@H]2CCNC[C@H]2COc2ccc3c(c2)OCO3)cc1,Potency,[1],inactive
same,Potency,[2],inactive
same,Potency,[4],inactive
same,"activity change, negative = inhibition",[6],-4.22%
CC(=O)[C@]1(O)Cc2c(O)c3c(c(O)c2[C@@H](O[C@H]2C[C@H](N)[C@H](O)[C@H](C)O2)C1)C(=O)c1ccccc1C3=O,Potency,[1],7.08 µM (active)
same,Potency,[5],0.0764 µM (active)
same,Potency,[4],inactive
same,"activity change, negative = inhibition",[6],-91.2% and -93.3%
CC[C@]1(O)C[C@H]2CN(CCc3c([nH]c4ccccc34)[C@@](C(=O)OC)(c3cc4c(cc3OC)N(C=O)[C@H]3[C@@](O)(C(=O)OC)[C@H](OC(C)=O)[C@]5(CC)C=CCN6CC[C@]43[C@@H]65)C2)C1,Potency,[1],inactive
same,Potency,[5],0.0383 µM (active)
same,Potency,[4],inactive
same,"activity change, negative = inhibition",[6],-77.7% and -70.4%
CNCC[C@H](Oc1cccc2ccccc12)c1cccs1,Potency,[7],25.1 µM (active)
same,Potency,[2],inactive
same,Potency,[3],inactive
same,Potency,[8],10 µM (active)
CN1CCC[C@@H]1CCO[C@](C)(c1ccccc1)c1ccc(Cl)cc1,Potency,[7],4.47 µM (active)
same,Potency,[2],inactive
same,Potency,[3],inactive
same,Potency,[8],10 µM (active)
CC(CCc1ccccc1)NC(C)C(O)c1ccc(O)cc1 (stereo not drawn),Potency,[7],inactive
same,Potency,[2],inactive
same,Potency,[9],inactive
same,Potency,[10],inactive
same,Potency,[11],inactive
same,Potency,[12],195 nM (active)
same,Potency,[13],inactive
Cc1ccc(O)c([C@H](CCN(C(C)C)C(C)C)c2ccccc2)c1,Potency,[1],inactive
same,Potency,[2],inactive
same,Potency,[4],inactive
CCC[C@H](N[C@@H](C)C(=O)N1[C@H](C(=O)O)C[C@@H]2CCCC[C@@H]21)C(=O)OCC,Potency,[1],inactive
same,Potency,[2],inactive
same,Potency,[4],inactive
same,Potency,[6],inactive
CN(C)CC/C=C1\c2ccccc2COc2ccccc21,Potency,[1],inactive
same,Potency,[2],inactive
same,Potency,[4],inactive
COc1cc2c(cc1OC)C(=O)C(CC1CCN(Cc3ccccc3)CC1)C2 (stereo not drawn),Potency,[1],inactive
same,Potency,[2],inactive
same,Potency,[4],inactive
same,"activity change, negative = inhibition",[6],-29.7%
C#C[C@]1(O)CC[C@H]2[C@@H]3CCC4=Cc5oncc5C[C@]4(C)[C@H]3CC[C@@]21C,Potency,[1],inactive
same,Potency,[2],inactive
same,Potency,[4],inactive
CN1CCN(CCCN2c3ccccc3Sc3ccc(C(F)(F)F)cc32)CC1,Potency,[7],28.2 µM (active)
same,Potency,[2],inactive
